Test results: PMC12136788
The full ranking holds about 24,000 sequences; the median of “enrichment r” is about 0.99, and the highest 2% start at about 3.7. Not all results are given here.

T1: UNK ZnF1-3 (human, UniProt Q9C0B0 31-174)
T1 sequence: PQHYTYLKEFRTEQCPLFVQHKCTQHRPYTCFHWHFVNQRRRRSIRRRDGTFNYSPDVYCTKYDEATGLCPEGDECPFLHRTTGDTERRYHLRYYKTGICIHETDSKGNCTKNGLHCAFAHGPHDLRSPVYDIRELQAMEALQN

B1: chr6:117881578:117881579:-_ENSG00000047932_ENST00000052569|hu_hu|motif|central (ssRNA)
RNA: GGGAGUUCUACAGUCCGACGAUCUUUAAUGUAGAAGAUGCCAUCUUUAUUUACAGGCUAAUAAAAAAAUAUUAAACUCAACGGGAUAUAAUACAUUAUCAUAAAUGCAAUAGAUUUGAGGCCAACCAUAAGUGUAAGACUGGACAACAGAGGAUUGAGCAUCA
B2: chr3:144353948:144353949:-_ENSMUSG00000037062_ENSMUST00000163279|mus_hu|FALSE|FALSE (ssRNA)
RNA: GGGAGUUCUACAGUCCGACGAUCACCAAACAACUCUGAAAAUAACCCAUCAAAACAUAAUAUUAAAAUCAUUUGAUUUCUGUUGGAAAACCAGGUAAACAUAGUUUAAAUGCGUUUUUGUCUAUGAAAGCAUUCAGAAAAUUCCAACAGAGGAUUGAGCAUCA
B3: chr7:134094464:134094465:+_ENSMUSG00000030683_ENSMUST00000106335|mus_hu|FALSE|FALSE (ssRNA)
RNA: GGGAGUUCUACAGUCCGACGAUCCUCCGUCUCCGUUUAUCUUUCCCUUUAAUUGUUUUUUUUUUUUUUUUUUUUUUCCUCGUAGGAGUCAGCAAAGAAAGACAAUUUCUCUGCCCCUUGGGAUGGAGGGGCAGAAUUGGGCUACAACAGAGGAUUGAGCAUCA
B4: chr19:3980662:3980663:-_ENSG00000167658_ENST00000309311|hu_mus|FALSE|FALSE (ssRNA)
RNA: GGGAGUUCUACAGUCCGACGAUCGAACACUCUACCAAAGGCAUAGAAGCGGCCUUUGUCAGAGGUUGGCACCAUCUUGGAAAUGUACAUCAUAAGUGGGCCUUUGGGGUCGCAGCUCUUAAUACCCAUGGCGGCCUCAUCGUCCAACAGAGGAUUGAGCAUCA
B5: chr16:45382771:45382772:-_ENSMUSG00000022661_ENSMUST00000163230|mus_mus|motif|central (ssRNA)
RNA: GGGAGUUCUACAGUCCGACGAUCGAGAGUGUUAUUGUGGGCCCAAUGGAUAGGGAGAGCAUGCUUUUGUAAAGAUGUGAACGGCUCACUAAGACUAACAAUAUUGCCUAAGUGCUAUAAAAAUAAGUUAAAUGGACACAUUACCAACAGAGGAUUGAGCAUCA
B6: chr6:44218825:44218826:+_ENSG00000096384_ENST00000371646|hu_hu|FALSE|FALSE (ssRNA)
RNA: GGGAGUUCUACAGUCCGACGAUCGUUGUUCUUUUUCUUCUUGUUCUCAAAAAGGUCAAAGGGAGCCCGACGAGGAAUAAAUAGCAAUGCCCUGAAUUCCAACUGACCUUCUACAGAAAAGUGCUUGACUGCCAAGUGGUCUUCCAACAGAGGAUUGAGCAUCA
B7: chr10:115881139:115881140:-_ENSG00000165813_ENST00000369287|hu_hu|motif|central (ssRNA)
RNA: GGGAGUUCUACAGUCCGACGAUCAUAAAAAUAUUUUCACCAGGGUAGCAUAUAUAACAACAUUUACAUUAUUAAGGAUUCGGUUUUUUUCUUUUACUGAUAAAUCUUGGUUUAAAUUUGCAUGUAACAAUUUUUAGAAAAUAACAACAGAGGAUUGAGCAUCA
B8: chr4:62795864:62795865:+_ENSMUSG00000028358_ENSMUST00000107415|mus_hu|motif|central (ssRNA)
RNA: GGGAGUUCUACAGUCCGACGAUCCAGAGUCUAAAUCAAAUCUGAAGAAACAAAAUGAACCCCCAAACAAGGUAAAAAUUGCGGAAAUGUUAGGGAGAGAAAUUAUUAGGGAGUGGAGACAGUAUCUAUACUUCUCUGAAAAAUCAACAGAGGAUUGAGCAUCA
B9: chr1:44133529:44133530:+_ENSG00000066135_ENST00000372396|hu_hu|FALSE|FALSE (ssRNA)
RNA: GGGAGUUCUACAGUCCGACGAUCAAACUCAGCUGCUUCUGGCGUGGGCAGAGUAUGGUCAAUAACUGUGUUGUCCUUCCCAGCUUUCCAAAGUUUGUACCUUUCUGGCUGGAACUUUCUCACAAACACAUCCAUGGAGAUCUUCAACAGAGGAUUGAGCAUCA
B10: chr7:149068622:149068623:-_ENSMUSG00000025139_ENSMUST00000001950|mus_hu|mus_mus_mus_hu_False|28_108 (ssRNA)
RNA: GGGAGUUCUACAGUCCGACGAUCGUGCAGGUACUGAGUGUGGCUUGUGGUCUGUCCUGGGUUAGAGUUGUUAAUAUCACGGAACAUACCAUCUAGAACGUUCCAGUCUGCCUGACUACCUUCAUUCCCAAUGGAGAAGAAAUCCAACAGAGGAUUGAGCAUCA
B11: chr12:111867003:111867004:+_ENSMUSG00000018707_ENSMUST00000018851|mus_hu|FALSE|FALSE (ssRNA)
RNA: GGGAGUUCUACAGUCCGACGAUCCACCAGCAUAUUUAUCUUCAUGUAACCUUUCAGAAGCCUCUGAACAAACUCAUAGGACGCAUACUGUCGCAACCGGGCAGGGAAGCUUUUCAGCUGGUUCAGGAGGGCAUCCAAAUUUUGCAACAGAGGAUUGAGCAUCA
B12: chr18:32579733:32579734:+_ENSMUSG00000024381_ENSMUST00000025239|mus_mus|motif|central (ssRNA)
RNA: GGGAGUUCUACAGUCCGACGAUCUUUAUGGAAGUUUUCCUCCAGACCCGCGAUGCUCUGGAACGUGUUGACAUAGAAACCGGCACGGCUGUUCCACAGGGAUGGCAGCUCCUCCUGCAGAUCCACGUUCAUCUCCUCGAACACCAACAGAGGAUUGAGCAUCA
B13: chr8:27055589:27055590:-_ENSMUSG00000037260_ENSMUST00000037609|mus_hu|FALSE|FALSE (ssRNA)
RNA: GGGAGUUCUACAGUCCGACGAUCUUCCCUUUAACAAAGGCUGCUUCAGUCCUCCCUGCAGGCCUACUAGAGUCUUCCAGCAGCACAUCUCAGUGGGAGCCAUCAGAUUUUCCAAAAAAUCUUCUUUCUAUAGAGGAUGUAGGCCAACAGAGGAUUGAGCAUCA
B14: chr16:94690093:94690094:+_ENSMUSG00000040785_ENSMUST00000117648|mus_hu|mus_mus_mus_hu_True|28_38 (ssRNA)
RNA: GGGAGUUCUACAGUCCGACGAUCGGGCUGGGAUGACGGACACACAGCCUCGAUUCCAGGGGGAAAAAGUCUUAGUCGAUACUAAUUAAAAAGUGUUUUUAUAAUUGAUUACCAAAAUUACAUCUAUAAAAGAUGAAAAGCAAACAACAGAGGAUUGAGCAUCA

Each binder was assayed against T1, UNK ZnF1-3 (assay: nsRBNS (natural sequence RNA bind-n-seq); RBNS binding buffer (assumed for nsRBNS): 25 mM Tris pH 7.5, 150 mM KCl, 3 mM MgCl2, 0.01% Triton X-100, 500 ug/ml BSA, 20 U/ml SUPERase-In, 4 C; UNK is unkempt and MSI1 is Musashi-1; names of the RNAs are library labels; protein concentration not given here; high values mean tight binding).

Row | Binder | binding signal [enrichment R]
1 | B1 | 1.5
2 | B2 | 0.744
3 | B3 | 1.16
4 | B4 | 1.18
5 | B5 | 2.47
6 | B6 | 0.931
7 | B7 | 2.85
8 | B8 | 1.32
9 | B9 | 0.628
10 | B10 | 0.859
11 | B11 | 1.13
12 | B12 | 0.625
13 | B13 | 1.28
14 | B14 | 1.26
